High-throughput results as filed in PubChem BioAssay.
An excerpt weighted towards active compounds, which were near 4.8% of everything screened.
S2 tox – Viability Counterscreen for Primary qHTS for Inhibitors of ATXN expression; S2 cells (HEK-293 line with an ATXN2-luciferase reporter) viability, CellTiter-Fluor protease fluorescence, 24 h; 0.49% of 400,000 active; Potency, µM (doses to about 56.7 µM), most hits filed as cytotoxic; note: potency is the fitted concentration of half-maximal effect; nearly all actives have a fitted effect of over 40% in size
ATXN2 expr inh – Primary qHTS for Inhibitors of ATXN expression; AID 1745845, 2022; Potency, µM (top dose mostly 57 µM), for the others: top-dose activity change, negative = inhibition, actives largely listed as inhibitors; HEK-293 ATXN2-luciferase reporter, luminescence, 24 h; 0.72% of 360,000 active; note: potency is the fitted concentration of half-maximal effect; % is set by controls: 0 for no effect and ±100 for the full control effect; nearly all actives have a fitted effect of over 55% in size
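ATXN2-luciferase reporter cells (luciferase flanked by upstream and downstream ATXN2 gene portions) were treated 24 h at 37 °C with compounds at up to 57 uM. SteadyGlo luminescence gave expression; GF-AFC fluorescence gave viability.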
D3 ag – qHTS of D3 Dopamine Receptor Agonist: qHTS; D3R DiscoveRx beta-arrestin cells, luminescence, 90 min; max activation, %; 0.58% of 410,000 active; in the data active = max activation above about 30%; note: 0% is about no effect
Target sequence (P35462 whole entry, looked up): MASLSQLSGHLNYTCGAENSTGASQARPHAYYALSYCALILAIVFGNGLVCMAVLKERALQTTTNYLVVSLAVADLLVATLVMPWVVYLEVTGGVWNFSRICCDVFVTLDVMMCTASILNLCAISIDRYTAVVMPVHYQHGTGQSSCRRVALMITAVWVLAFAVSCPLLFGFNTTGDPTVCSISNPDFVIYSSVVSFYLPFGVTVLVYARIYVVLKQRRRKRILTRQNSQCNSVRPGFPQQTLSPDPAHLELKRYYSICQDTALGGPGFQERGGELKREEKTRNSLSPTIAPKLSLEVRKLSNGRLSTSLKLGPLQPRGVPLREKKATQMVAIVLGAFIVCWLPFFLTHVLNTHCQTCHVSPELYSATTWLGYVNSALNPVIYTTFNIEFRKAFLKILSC
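Agonist-mode cell screen: cells plated at 1500/well and incubated overnight at 37 °C, then exposed to library compounds for 90 min at 37 °C. Detection reagent was added for 30–60 min at room temperature, and luminescence was read.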
TGFb SMAD3 inh – qHTS for Inhibitors of TGF-b. 1.2% of 410,000 active. Potency, µM (doses to about 46.1 µM), for inactives: at the highest dose activity, negative = inhibition, most hits filed as inhibitors. HepG2 CAGA-GFP TGF-b/SMAD3 reporter, GFP fluorescence, 18 h; TGF-beta stimulated, 500 pg/mL final; note: potency is the fitted concentration of half-maximal effect; % is set by controls: 0 for no effect and ±100 for the full control effect; nearly all actives have a fitted effect of over 65% in size
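Per well, imaged GFP fluorescence of HEPG2 CAGA-GFP cells gives the signal; cells get compound, then TGF-beta (500 pg/mL final), 18 h at 37 degrees C; %Activity versus -TGF-beta and +DMSO controls.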
HepG2 viability – qHTS for Inhibitors of TGF-b: Cytotox Counterscreen; HepG2 CAGA-GFP viability, ATP luminescence, 18 h; Potency, µM (doses to about 46.1 µM), for inactives: at the highest dose activity change, negative = cytotoxicity, hits mostly cytotoxic; 0.76% of 410,000 active; note: potency is the fitted concentration of half-maximal effect
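CellTiter-Glo luminescence gave cytotoxicity after 18 hours at 37 degrees C. The cells were HepG2 CAGA-GFP in 1% FBS DMEM, stimulated with 500 pg/mL TGF-beta after compound addition. %Activity was normalised to no-cell wells (complete cell-killing) and DMSO (no toxicity), and curves were fitted and classified.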
D3 antag – qHTS of D3 Dopamine Receptor Antagonist: qHTS; D3R cells, DiscoveRx beta-arrestin luminescence, antagonist mode; hits give low values; max response, negative = inhibition, %; 2.5% of 360,000 active; AID 652054, 2013; in the data active = max response below about -50%; inconclusive = no clear call, values can overlap the other calls; note: % is set by controls: 0 for no effect and ±100 for the full control effect
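Cells expressing the human receptor were seeded at 1500 cells/well, incubated overnight at 37 degrees C in 5% CO2, then exposed to library compounds with dopamine controls for 90 minutes at 37 degrees C before luminescent detection.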
Numbers without * were called inactive; ! = a repeat was not active. Unless noted, calls come from the whole dose curve; as a rule, active = well fitted curve in the direction sought with a large enough effect; inconclusive = small, poorly fitted or top-dose-only effect, or another doubt; inactive = no such curve, though single readings can be large; an effect the other way counts as inactive or inconclusive.

Cc1nc2ccn(Cc3ccco3)c(=O)c2cc1C(=O)Nc1ccc(F)cc1 was read as D3 ag -1, TGFb SMAD3 inh inconclusive and HepG2 viability -15%.
`Cc1ccccc1OCCNCC(C)O` (stereo unspecified) gave S2 tox inactive, ATXN2 expr inh -17%, D3 ag -12, TGFb SMAD3 inh 13%, HepG2 viability 0% and D3 antag -57*.
C[C@H]1O[C@H](O[C@H]2[C@H](O)[C@@H](O)[C@@H](O[C@H]3[C@H](O)[C@@H](O)C(O)O[C@H]3CO)O[C@H]2CO)[C@H](O)[C@@H](O)[C@H]1N[C@H]1C=C(CO)[C@@H](O)[C@H](O)[C@@H]1O (stereo partly specified) was read as ATXN2 expr inh 13%.
`CCC1CN(CCNC(=O)c2cccc(C(=O)OC)c2)Cc2cc(OC)ccc2O1` (stereo unspecified) gave S2 tox inactive.
COCC(C)NC(=O)c1ccc(CN2CCc3ccccc3C2)cc1 (stereo unspecified) was read as S2 tox inactive, D3 ag -11, TGFb SMAD3 inh 1%, HepG2 viability -39% and D3 antag -68*.
Cc1csc(SCC(=O)N2CCOc3ccc(C(O)C4CCCCC4)cc3C2)n1 (stereo unspecified) was read as S2 tox inactive.
For O=C(O)c1cc(NS(=O)(=O)c2ccc3ccccc3c2)ccc1O the results were S2 tox inactive, D3 ag -22, TGFb SMAD3 inh -6%, HepG2 viability 10% and D3 antag -108*.
`Cn1cnnc1SCC(=O)Nc1ccc(Br)cc1F` gave S2 tox inactive, ATXN2 expr inh -2%, D3 ag 32*, TGFb SMAD3 inh -16%, HepG2 viability -1% and D3 antag 6.
Cc1nc2c(=O)n(C)c(=O)[nH]c2n1Cc1ccccc1 was read as S2 tox inactive, ATXN2 expr inh 2%, D3 ag -2, TGFb SMAD3 inh 0%, HepG2 viability -4% and D3 antag -62*.
N#CCCNCC1(c2ccccc2)CCCC1 was read as S2 tox inactive, ATXN2 expr inh -7%, D3 ag 4, TGFb SMAD3 inh 10%, HepG2 viability 1% and D3 antag -54*.
`Cc1nc2c(C(=O)NCCc3ccccc3)c[nH]n2c(=O)c1Cc1ccccc1F` gave S2 tox inactive, ATXN2 expr inh 2%, D3 ag -3, TGFb SMAD3 inh inconclusive and HepG2 viability -63%.
Screening CCN(CC)CCC(=O)N1C/C(=C/c2ccccc2)C(=O)/C(=C\c2ccccc2)C1 returned S2 tox 13µM*, ATXN2 expr inh 24µM*, D3 ag -14, TGFb SMAD3 inh 2.8µM*, HepG2 viability -104% and D3 antag -1.
CCN1CCCC1CN(Cc1cc2ccc(C)cc2[nH]c1=O)C(=S)Nc1ccccc1OC (stereo unspecified) was read as S2 tox inactive, ATXN2 expr inh -3%, D3 ag -4, TGFb SMAD3 inh inconclusive, HepG2 viability -37% and D3 antag inconclusive.
`Cc1ccc(/C=N/NC(=O)c2ccncc2)cc1` gave S2 tox inactive, ATXN2 expr inh 24%, D3 ag -5, TGFb SMAD3 inh 2%, HepG2 viability -12% and D3 antag inconclusive.
`Cc1nn(CCC(=O)N2CCN(c3ccccc3)CC2)c(C)c1S(=O)(=O)N1CCCC1` gave S2 tox inactive, ATXN2 expr inh -7%, D3 ag -17, TGFb SMAD3 inh -12% and HepG2 viability -1%.
Fc1ccc(COc2cccc(CNCc3ccncc3)c2)cc1 was read as S2 tox inactive, ATXN2 expr inh inconclusive, D3 ag 34*, TGFb SMAD3 inh -20%, HepG2 viability -30% and D3 antag 15.
Cc1cccc(OCc2ccc(-c3nc(C#N)c(NCc4cccnc4)o3)o2)c1 was read as S2 tox 22µM*, ATXN2 expr inh 28µM*, D3 ag -2, TGFb SMAD3 inh inconclusive and HepG2 viability -20%.
CCOC(=O)c1c(C)[nH]c(C)c1S(=O)(=O)N1CCCC(C(=O)N2CCN(c3cc(C)ccc3C)CC2)C1 (stereo unspecified) was read as S2 tox inconclusive, ATXN2 expr inh inconclusive, D3 ag -3, TGFb SMAD3 inh inconclusive and HepG2 viability -25%.
Cc1ccc(C)c(S(=O)(=O)c2cn(C)c3cc(N4CCCCC4C)c(F)cc3c2=O)c1 (stereo unspecified) was read as D3 ag -20, TGFb SMAD3 inh 1% and HepG2 viability 5%.
N#CCC1c2ccccc2CCN1C(=O)Nc1ccc(C(F)(F)F)cc1 (stereo unspecified) was read as S2 tox inactive, ATXN2 expr inh -28%, D3 ag -34, TGFb SMAD3 inh -25%, HepG2 viability -14% and D3 antag -94*.
Cc1ccc(CCNC(=O)c2ccc(CS(=O)(=O)Cc3ccccc3F)o2)cc1 was read as S2 tox inconclusive, ATXN2 expr inh -13%, D3 ag 1, TGFb SMAD3 inh -36%, HepG2 viability -16% and D3 antag 49.
Screening CCCCc1cc(=O)oc2cc(C)c(CN3CCCC3)c(O)c12 returned S2 tox inactive, ATXN2 expr inh 5%, D3 ag 30*, TGFb SMAD3 inh 16%, HepG2 viability -10% and D3 antag 16.
Screening Cc1cc(C(=O)CSc2nc3ccccc3[nH]2)c(C)n1CC1CCCO1 (stereo unspecified) returned S2 tox 18µM*, ATXN2 expr inh inconclusive, D3 ag 19, TGFb SMAD3 inh inconclusive, HepG2 viability -2% and D3 antag 79.
For COc1ccc(NC(=O)CN(C)C(=O)/C=C/c2cn(-c3ccccc3)nc2-c2ccc(F)cc2)cc1 the results were S2 tox inactive, ATXN2 expr inh -12%, D3 ag -23, TGFb SMAD3 inh 3%, HepG2 viability -1% and D3 antag -4.
For CCc1ccc(-n2nc(CO)c(C(=O)NCCOC)n2)cc1 the results were D3 ag 1, TGFb SMAD3 inh inconclusive and HepG2 viability -28%.
